This excerpt belongs to a sample that is enriched for hits.
KDM5B inh: Primary screen for KDM5B Histone Demethylases FDH-coupled qHTS; Lysine-specific demethylase 5B (Homo sapiens), Q9UGL1; KDM5B demethylase, FDH-coupled NADH fluorescence (FDH is formaldehyde dehydrogenase); Potency, µM (top dose mostly 57.7 µM), hits mostly inhibitors; 2.6% of 220,000 active; active = well fitted inhibition curve with a large enough effect; note: nearly all actives have a fitted effect of over 70% in size
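KDM5BΔAP (200 nM final) in 50 mM HEPES pH 7.5, 0.01% Tween-20 was preincubated 10 min at RT with compound over a concentration range. Substrate mix (H3K4me3 12.5 µM, α-KG 25 µM, Fe²⁺, ascorbate, NAD⁺, FDH) was added, and NADH fluorescence change over 30 min gave dose-response curves.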
Of the large screens only hits and unclear results are named; the others gave an inactive call.

CNC(=S)NNC(=O)c1ccc(C(C)C)cc1	none
COc1ccc(NC(=O)CCn2nc(-c3cccs3)oc2=O)c(OC)c1	none
CN(CC(=O)N[C@H]1[C@H]2CCO[C@H]2[C@@H]1N(C)C)Cc1ccc(F)cc1	none
CSc1nnc(-c2nn(C)c3c2CN(S(=O)(=O)c2ccccc2)CC3)n1C	none
CCCOCCNC(=O)c1c(C)noc1-c1cc(OC)cc(OC)c1	none
O=C(O)CC1(CC(=O)O)CCCC1	none
Cc1nc2ccccc2c(C)c1CC(=O)NCCc1ccccc1F	none
CCCOC(=O)c1c(-c2ccccc2)csc1NC(=O)c1ccoc1C	none
N=C(N)C1CC1	none
COc1cccc(CNC(=O)c2c(C)noc2-c2ccccc2Cl)c1	none
O=C(Nc1ccc(Oc2ccccc2)cc1)O[C@@H]1CO[C@H]2[C@@H]1OC[C@@H]2Nc1nccc(-c2cccs2)n1	none
CCOC(=O)C1=C(C)N=C2SC=C(CC(=O)N3CCCC3)N2C1c1cccc(C)c1 (centres undefined)	none
O=C1NC2(CCCN(Cc3ccc(C(F)(F)F)cc3)C2)COc2ccccc21 (centres undefined)	KDM5B inh 25.1µM
CCC(C)Nc1oc(/C=C/c2cccc(OC)c2)nc1C#N (centres undefined)	none
CSc1ccc(-c2noc(-c3ncn4c3COC(c3ccccc3Cl)C4)n2)cc1 (centres undefined)	KDM5B inh 25.1µM
Cc1[nH]c2ccc(F)cc2c1CCNC(=S)NC(C)(C)C	none
CCn1ncc(N2CCC(NC(=O)Cc3ccc(C)cc3)CC2)cc1=O	none
O=C(Nc1ccccc1)c1cc(-c2ccncc2)nc2ccccc12	none
COc1ccccc1-c1ccnc(-n2ncc(C(=O)NCCc3cccnc3)c2C2CC2)n1	KDM5B inh 32µM
CC(Sc1nc(-c2ccccc2)cs1)C(=O)NC1(C#N)CCCCC1 (centres undefined)	none
C=CCCC(CN1CCCOCC1)Oc1cc(C#N)ccn1 (centres undefined)	KDM5B inh 28µM
CCN1CCN(Cc2cc3ccc(C)cc3nc2-c2ccc(OC)c(OC)c2)CC1	none
COc1ccc(C(=O)NCCn2ccn3nc(-c4cc(C)ccc4C)cc3c2=O)cc1OC	none
COCCCNc1cc(-c2ccccc2OC)nc2c(C)noc12	none
CCOCCCNC(=O)c1c(C)noc1-c1cc(OC)c(OC)c(OC)c1	KDM5B inh 28.2µM
CC(Sc1ccc(Br)cc1)c1nc(-c2ccco2)no1 (centres undefined)	none
COc1cccc(NC(=O)[C@@H]2C[C@@H](c3ccc(F)cc3)N(Cc3ccccc3)C2)c1	none
Cc1ccc(-c2cc3c(=O)n(CCNC(=O)c4cccc(Cl)c4)ccn3n2)cc1C	none
O=C(CCNC(=O)c1ccsc1)Nc1ccc(N2CCCC2)nc1	none
CCn1c(SCC(=O)c2cc(C)n(C(C)C)c2C)nc2cc(S(N)(=O)=O)ccc21	none
CCOC(=O)Nc1ccc(OC)cc1	none
O=C(NCc1ccncc1)c1cc(-c2ccc(Cl)cc2)nc2ccccc12	none
COc1ccc(CCC(=O)Oc2ccc3ccc(OC)cc3c2)cc1	none
CC(NC(=O)C1CCN(c2nc3ccccc3o2)CC1)c1ccccc1 (centres undefined)	none
CC(C)(C)c1ccc(COC(=O)c2cc(=O)c3ccccc3o2)cc1	none
Cc1cc(C(=O)Nc2ccc(F)cc2C)cs1	none
Cn1c(=O)[nH]c(=O)c2c1nc(SCC(=O)O)n2Cc1ccc(Cl)cc1	none
COc1cc(C(=O)Nc2ccc(N3CCCC3)nc2)cc(OC)c1OC	none
COCc1ccc2c(c1)c(OC(C)(C)C(N)=O)nn2CCC(C)C	KDM5B inh 32µM
CN(C)C(CNC(=O)c1ccc(Br)o1)c1ccccc1 (centres undefined)	none
CN(Cc1ccccc1)C(=O)c1n[nH]c(=O)c2ccccc12	none
Cc1nnc(-c2cc(-c3ccc(CO)cc3)ccn2)n1CCc1ccccc1	none
O=C(NCc1ccccc1F)c1ccc(-c2ccc(N3CCSCC3)nc2)cc1	KDM5B inh 17.8µM
Cc1nn(-c2ccccc2)nc1C(=O)N[C@H](C)c1onc(C)c1C(=O)O	KDM5B inh 32µM
O=C(NCC(F)(F)F)c1nn(Cc2ccccc2)c(=O)c2ccccc12	none
CC(C)CCNC(N)=S	none
O=C(c1ccc(Cn2cccn2)o1)N1CCCC2(CCC(=O)N(C3CC3)C2)C1 (centres undefined)	none
O=C(c1ccc2c(c1)OC(F)(F)O2)N1CC2(Cc3ccccc3NC2=O)C1	none
CCC(=O)N1Cc2ccccc2CC2(CCCCN2CC)C1 (centres undefined)	KDM5B inh 100µM
Cc1cc(COc2ccc(S(=O)(=O)c3ccccc3)cc2)on1	none
O=C(O)c1cccc2c1C(=O)C(CC1CCCO1)N2 (centres undefined)	none
CCOc1ccc(CNC(=O)CCn2c(=O)c3cccn3c3cccnc32)cc1	none
COCCn1ncc(N2CCC(NC(=O)C(C)c3ccccc3)CC2)cc1=O (centres undefined)	none
COC(=O)C1=C(CN2CCCCC2)NC(=O)NC1c1ccc(C)cc1 (centres undefined)	none
S=C(NCCc1ccccc1)N/N=C/c1ccccc1Br	none
CCOc1ccc(-c2cc(C(=O)O)c3ccccc3n2)cc1OCC	none
CC(C)(C)c1ccc(C(=O)Nc2nc3c(s2)C[C@@H]2[C@](C)(CO)[C@H](O)CC[C@@]2(C)[C@@H]3CC(=O)NCc2ccco2)cc1	KDM5B inh 18µM
COc1ccc(-c2nc(-c3c(C)noc3C)cc3cc(C(C)C)oc23)cn1	KDM5B inh 28.2µM
CC(=O)Nc1ccc(-c2csc(NC3CC3)n2)c(F)c1	none
CC(=O)NCCNC(=O)c1ccc(-c2ncc3cnc(-c4cccc(F)c4)cn23)cc1	KDM5B inh 28µM
CC(C)C(=O)N1Cc2ccccc2CC2(CCCN(CC3CCCCC3)C2)C1 (centres undefined)	none
O=C(NCCc1ccccc1)c1ccc2c(c1)CCN2S(=O)(=O)c1ccccc1	none
Cc1ccccc1-c1cc(-c2cn[nH]c2)c2cncn2c1	none
Clc1ccccc1C1Cn2nnc(-c3noc(C4(c5ccccc5)CC4)n3)c2CO1 (centres undefined)	none
c1ccc2oc(-c3ccnc4ncnn34)cc2c1	none
CCOc1ccc(NC(=O)Cn2ccn3nc(-c4ccccc4)c(CO)c3c2=O)cc1	none
c1cc(-c2cc(-c3ccncc3)c3cncn3c2)cc(N2CCOCC2)c1	none
COc1ccc(-c2nc(-c3nnn4c3COC(c3ccccc3Cl)C4)no2)cc1F (centres undefined)	KDM5B inh 12.6µM
COc1cccc(CC(=O)NCCn2ccn3nc(-c4ccc(C)c(C)c4)cc3c2=O)c1	none
COCCn1ccc2c(C3=CCOCC3)nc(-c3cccc(N[S+](C)(=O)[O-])c3)cc21	none
Cc1cn2nc(C(=O)Nc3ccc(N(C)C)cc3)cc2c(N2CCCC2)n1	none
COC1CCC12CCN(C(=O)c1cccn1C)CC2 (centres undefined)	none
Cc1ccccc1-n1cc(CNC(=O)C(c2cccc(F)c2)N(C)C)cn1 (centres undefined)	none
O=C(O)CCn1cc(C(C(=O)O)N2CCN(Cc3ccncc3)CC2)c2ccc(F)cc21 (centres undefined)	none
O=C(O)c1ccc(-c2cccc(C(F)(F)F)c2)cc1	none
CCOC(=O)c1cnc2c(Cl)c(Cl)ccc2c1NCCO	none
COc1ccc2[nH]c(C(=O)N3CCN4CCS(=O)(=O)N(C5CC5)C(=O)C4C3)cc2c1 (centres undefined)	KDM5B inh 25.1µM
Cc1noc(-c2ccc(OC(F)(F)F)cc2)c1C(=O)NC(C)CCc1ccccc1 (centres undefined)	none
COc1ccc(C(C)=O)cc1COC(=O)/C=C/c1cc(Br)ccc1F	none
Cn1cc([C@@H](NC(=O)c2ccccc2N2CCCC2)C2CC(O)C2)cn1 (some centres undefined)	KDM5B inh 22.4µM
CC(C(=O)N1CCOCC1)n1ccc2cc(S(=O)(=O)N3CCCC3)ccc21 (centres undefined)	none
O=C(Cc1ccccc1)N1CCC2(CC1)CN(c1ncccn1)CC2CO (centres undefined)	KDM5B inh 22µM

High-throughput results as filed in PubChem BioAssay.
